According to the OligoGym collection:

The sequences below were run against NUP54 (assay: pooled miR-30 sensor sort-seq; sequence = guide strand). Conditions: shRNA.
Further: reference of the scale not given here.

| Sequence | sensor-assay potency score (higher = more potent) |
| --- | --- |
| TATATCTTCTAGATCGTCTTTA | 0.519 |
| ATAAATAACAACTTCTGTCTGA | 1.09 |
| TTGTTGTTTCAAATGCTGCTTG | 0.0156 |
| TTCTAGATCGTCTTTAATGATG | -1.29 |
| TAAATAACAACTTCTGTCTGAT | 0.552 |
| TACATTTACAGTAAGGGTCTGG | 0.14 |
| TTATATCTTCTAGATCGTCTTT | -0.236 |
| TAAACCAGTACTAGTTCCCGTT | -0.284 |
| TAACAGATCTGCATCTATGTAA | 0.386 |
| TTCCTGTTTGATTAGGACCTGT | 0.0888 |
| TAATGTAGTTTGCTGCTGCTGC | 0.262 |

These sequences were tested against NUTF2 in the same assay as above. Conditions: shRNA.

| Sequence | sensor-assay potency score (higher = more potent) |
| --- | --- |
| TTCTCCTTCACTTCTTTGGGTT | -0.477 |
| TATCATTATCAAATAACTGGTA | 0.126 |
| TAATAGGAACATCTGGTGGAAC | -1.27 |
| TTTAATAGGAACATCTGGTGGA | 0.705 |
| TTTTGCATTACTTAAGTCTTTC | -0.669 |
| TACTAGAGCAACTTGTCAGTAG | 0.355 |
| TTCTTTAATAGGAACATCTGGT | -0.647 |
| TAGTAATGTTGAATGAAGCTGG | 0.656 |
| TGCAACTAGTCTAGCATCCAAA | -1.42 |
| TTAATAGGAACATCTGGTGGAA | -0.0861 |
| TACAACACAAACTTCTCCCGTC | 0.549 |

These sequences were tested against NXF3 in the same assay as above. Conditions: shRNA.

| Sequence | sensor-assay potency score (higher = more potent) |
| --- | --- |
| TGCTCTTCTTTGAACAACTTGA | -0.684 |
| TTGACAAAGATTGATATCTTTT | -1.25 |
| TTGCTCTTCTTTGAACAACTTG | -0.818 |
| TGCATCTCCATCTTGCTGCTGA | -0.136 |
| TTACAGGTTGGTAACCTCTTGT | 0.125 |
| TTCATAGTGAAACTCAACTGGG | -0.55 |
| TTATCTGCTCCACCTTTTCTGA | -1.35 |
| AATCTTGCCACTGACATTCTTC | -0.451 |
| TTTTCTGACTTCAGCTCCCTGT | -0.506 |
| TTGAACAACTTGATCAGTGTGA | 0.976 |
| TAATTTGGGGAACAATTCCAGG | -1.33 |
| TTCTTCAACATCTCAGATCCAA | 0.0512 |

What follows are sequences tested against NXF5 in the same assay as above. Conditions: shRNA.

| Sequence | sensor-assay potency score (higher = more potent) |
| --- | --- |
| TTTTGTGTGCTTTAGCAGCTTC | 0.239 |
| TTCGTGGACATTTTGTGTGCTT | -0.318 |
| TACATAGGCAGACTGGTCCGAG | -0.391 |
| TACAGTTTGTTGTTGCACAAGT | -0.398 |
| TTGAAGTACTTGCACAAGTTGC | -0.882 |
| TTACATAGGCAGACTGGTCCGA | 0.61 |
